Laboratory results taken from ChEMBL document CHEMBL1961873, “Compounds: GSK PKIS; Assays: Nanosyn kinase panel” (2012).
“And” between values parts separate entries of the source, which are not always exact repeats. Equal entries are not always repeated.

molecular target: T1, Serine/threonine-protein kinase 3 (Homo sapiens) (UniProt Q13188); details: at 1 µM
T1 sequence (whole entry): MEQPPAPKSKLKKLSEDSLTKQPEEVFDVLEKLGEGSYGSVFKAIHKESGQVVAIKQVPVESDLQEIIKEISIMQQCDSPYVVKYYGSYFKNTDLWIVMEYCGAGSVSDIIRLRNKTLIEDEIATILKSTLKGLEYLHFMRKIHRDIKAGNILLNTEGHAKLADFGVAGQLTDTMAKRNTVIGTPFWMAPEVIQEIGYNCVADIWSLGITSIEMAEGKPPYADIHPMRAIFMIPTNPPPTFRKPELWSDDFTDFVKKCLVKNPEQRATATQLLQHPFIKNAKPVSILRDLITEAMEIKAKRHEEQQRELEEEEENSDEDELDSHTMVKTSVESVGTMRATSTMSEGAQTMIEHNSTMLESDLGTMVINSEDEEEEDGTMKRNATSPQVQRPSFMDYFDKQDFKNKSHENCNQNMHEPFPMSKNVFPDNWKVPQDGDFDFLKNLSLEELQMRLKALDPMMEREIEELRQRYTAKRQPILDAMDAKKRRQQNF
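Also: each value is the mean inhibition of MST2.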

| Compound | inhibition |
| --- | --- |
| CNC(=O)c1cncc(/C=C/c2ccccc2C)c1 | 15.2% |
| CC(C)c1ccc(-c2cc(-c3c[nH]nc3-c3ccccn3)ccn2)cc1 | 0.64% |
| Fc1cccc(COc2ccc(Nc3ncncc3C#Cc3ccccc3)cc2Cl)c1 | 8.97% |
| NS(=O)(=O)c1ccc(N/N=C2\C(=O)Nc3cccc(CCc4ccncc4)c32)cc1 | 29.8% |
| CCn1c(-c2nonc2N)nc2cncc(C(=O)NCCNC)c21 | 7.27% |
| CS(=O)(=O)CCNCc1ccc(-c2ccc3ncnc(Nc4ccc(OCc5cccc(C(F)(F)F)c5)cc4)c3c2)o1 | 5.04% |
| Cc1cc(O)cc(C)c1/C=C/c1cncc(C(=O)OC(C)(C)C)c1 | 6.28% |
| O=C(O[C@H]1CN[C@H](C#Cc2cc3ncnc(Nc4ccc(OCc5cccc(F)c5)c(Cl)c4)c3s2)C1)N1CCOCC1 | 6.61% |
| c1ccc(-c2n[nH]cc2-c2ccnc(-c3ccc(OCCn4ccnc4)cc3)c2)nc1 | 3.49% |
| c1cnn2ncc(-c3ccnc(NCCCN4CCOCC4)n3)c2c1 | 2.29% |
| O=C(O[C@H]1CN[C@H](C#Cc2cc3ncnc(Nc4ccc5c(ccn5Cc5cc(F)ccc5F)c4)c3s2)C1)N1CCOCC1 | 1.92% |
| O=C(O[C@H]1CN[C@H](C#Cc2cc3ncnc(Nc4ccc5c(cnn5Cc5ccccc5)c4)c3s2)C1)N1CCOCC1 | 5.49% |
| COc1ccc(Nc2ncc(-c3ccccc3)o2)cc1OC | 2.73% |
| CC1=C(C(=O)Nc2ccc3[nH]nc(C)c3c2)C(c2ccc(C(F)(F)F)cc2)CC(=O)N1 (stereo unspecified) | 5.46% |
| Cn1c(-c2nonc2N)nc2cnccc21 | 5.05% |
| CCS(=O)(=O)c1ccc(OC)c(Nc2ncc(-c3cccc(F)c3)o2)c1 | 8.4% |

| Compound | inhibition |
| --- | --- |
| Cc1nnc(-c2cccc(-c3ccc(C(=O)NCC4CC4)cc3)c2)o1 | 10.4% |
| COc1cc2c(cc1Nc1nc(Nc3cccc(F)c3C(N)=O)c3cc[nH]c3n1)N(C(=O)CN1CCN(C(C)C)CC1)CC2 | 2.65% |
| COc1cc(N2CCN(C(C)C)CC2)ccc1Nc1nc(Nc2cccc(F)c2C(=O)O)c2cc[nH]c2n1 | 9.11% |
| NC(=O)c1ccc2c(-c3ccnc(NCCCO)n3)c(-c3ccc(F)cc3)nn2c1 | 4.67% |
| COc1ccccc1-c1cc(/C=C2\C(=O)Nc3ncc(Br)cc32)cc(Br)c1O | 8.09% |
| COC(=O)Nc1nc2ccc(Oc3ccc(NC(=O)Nc4cc(C(F)(F)F)ccc4F)cc3)cc2s1 | -0.3% |
| CN1CCC(C(=O)Nc2n[nH]c3nc(-c4ccc(O)cc4)c(Br)cc23)CC1 | 13.2% and 3.69% |
| CCOc1ccc2c(-c3ccnc(Nc4cc(OC)cc(C(F)(F)F)c4)n3)cnn2n1 | 2.45% |
| CC1=C(C(=O)Nc2ccc3[nH]ncc3c2)C(c2ccc(F)cc2)N=C(c2ccc(C(F)(F)F)nc2)N1 (stereo unspecified) | 0.56% |
| Nc1ncnc2occ(-c3ccc(NC(=O)Nc4cc(C(F)(F)F)ccc4F)cc3)c12 | 6.36% and -2.2% |
| CCS(=O)(=O)c1ccc(OC)c(Nc2ncc(-c3cccc(C(C)=O)c3)o2)c1 | 12.6% |
| FC(F)(F)CNc1nccc(-c2cnn3ncccc23)n1 | 6.67% |
| CN(C)CCNC(=O)Nc1ccc(N(C)c2ccnc(Nc3ccc(CS(C)(=O)=O)cc3)n2)cc1 | 6.98% |
| Nc1nccc(-c2c(-c3ccc(F)cc3)ncn2C2CCNCC2)n1 | 1.14% and 0.77% |
| CN1CCC(n2cnc(-c3ccc(F)cc3)c2-c2ccnc(NCCO)n2)CC1 | 9.48% |
